# Assay results published in PubChem BioAssay (NCATS).
# “And” between values parts separate entries of the source, which are not always exact repeats. Equal entries are not always repeated. Results filed as inconclusive are left out. The source made the active and inactive calls. Unless noted, the call rests on the fitted dose curve; in most records, active means well fitted curve in the direction sought with a large enough effect; inconclusive means small, poorly fitted or top-dose-only effect, or another doubt; inactive means no such curve, though single readings can be large; an effect the other way counts as inactive or inconclusive.
# Key:
# [1] = qHTS profiling of the MIPE4 collection as inhibitors of Plasmodium falciparum (3D7) proliferation (AID 743344; call rule not given here;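 further: scaled between DMSO vehicle wells and 0.29 µM artemisinin as full inhibition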); settings: P. falciparum 3D7 in erythrocytes, SYBR Green DNA fluorescence, 72 h; at 28.5 µM unless noted
# How it was run: (§1)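 Parasite DNA was quantified by SYBR Green I fluorescence (ex 485, em 535 nm) after overnight lysis in saponin/Triton buffer at room temperature. Cultures at 0.3% parasitemia and 2.5% hematocrit were first exposed to compound for 72 h at 37 C; signals were normalised to artemisinin (0.29 uM) and vehicle wells.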
# [2] = qHTS profiling of the MIPE4 collection as inhibitors of Plasmodium falciparum (DD2) proliferation (AID 743345; call rule not given here); settings: P. falciparum Dd2 in erythrocytes, SYBR Green DNA, 72 h; at 28.5 µM unless noted
# How it was run: as §1
# [3] = qHTS profiling of the MIPE4 collection as inhibitors of Plasmodium falciparum (HB3) proliferation (AID 743347; call rule not given here;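 further: plate controls were DMSO vehicle wells for no effect and artemisinin wells for full effect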); settings: P. falciparum HB3 in erythrocytes, SYBR Green DNA, 72 h; at 28.5 µM unless noted
# How it was run: as §1
# [4] = High-throughput drug toxicity screening in the BPDCN cell line Gen2.2 (AID 1224824; call rule not given here;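 further: cells exposed to compounds for 48 h before reading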); settings: Gen2.2 BPDCN cells; at 45.8 µM (top of the series) unless noted
# How it was run: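 CellTiter-Glo luminescence after 48 h compound exposure of Gen2.2 cells; percent activity set with DMSO as 100% and bortezomib (9.2 uM final) as 0%. Cells seeded at 500 per well, RPMI + 10% FBS, 37 °C.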
# [5] = High-throughput drug toxicity screening in the BPDCN cell line Cal-1 (AID 1224825; call rule not given here); settings: Cal-1 BPDCN cell viability, qHTS; at 45.8 µM (top of the series) unless noted
# How it was run: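 CellTiter-Glo luminescence after 48 h compound exposure; percent activity scaled with DMSO as 100% and bortezomib (9.2 uM final) as 0%. Cal-1 cells seeded at 500/well in RPMI, 10% FBS, no phenol red.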
# [6] = qHTS assay for measurement of the activity of small molecule inhibitors on Zika virus induced Caspase-3 activity in human iPSC derived neural progenitor cells (hNPCs) (AID 1224857); further: % of control where 0% means no effect; nearly all actives have a fitted effect of over 65% in size
# How it was run: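 hNPCs seeded 350 cells/well, cultured 16–20 h; compounds added 1 h before ZIKV (2 FFU/cell), 37 C 6 h. Caspase-Glo 3/7 luminescence after 30 min RT; % inhibition from induction scaled to uninfected (0%) and infected (100%) wells.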
# [7] = qHTS assay for measurement of the activity of small molecule inhibitors on Zika virus induced Caspase-3 activity in human astrocytoma cells (AID 1224859);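 further: plate controls were ZIKV-infected untreated cells for no effect and uninfected cells for full effect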
# How it was run: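 Luminescence read-out (Caspase-Glo 3/7, 30 min RT) of caspase activity in SNB-19 cells infected 6 h with ZIKV, 2 FFU/cell, after 1 h compound pretreatment; % inhibition from induction normalised to uninfected (0%) and infected (100%) wells.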
# [8] = qHTS Screen of the MIPE 4.0 Collection Against Ewings Sarcoma (TC32) (AID 1259256); further: nearly all actives have a fitted effect of over 45% in size; further: potency means the concentration at half of the fitted maximal effect
# How it was run: (§2)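 Dose series incubated 48 h with cells in RPMI plus 5% FBS, glutamine and penicillin/streptomycin; cell viability then quantified via CellTiter-Glo.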
# [9] = qHTS Screen of the MIPE 4.0 Collection Against Ewings Sarcoma (RDES) (AID 1259252); further: nearly all actives have a fitted effect of over 35% in size; further: potency means the concentration at half of the fitted maximal effect
# How it was run: as §2
# [10] = qHTS Screen of the MIPE 4.0 Collection Against Ewings Sarcoma (TC71) (AID 1259253); further: nearly all actives have a fitted effect of over 40% in size; further: potency means the concentration at half of the fitted maximal effect
# How it was run: as §2
# [11] = qHTS Screen of the MIPE 4.0 Collection Against Ewings Sarcoma (EW8) (AID 1259255); further: nearly all actives have a fitted effect of over 35% in size; further: potency means the concentration at half of the fitted maximal effect;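 on viability: 100% = DMSO-treated cells and 0% = medium-only wells without cells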
# How it was run: as §2
# [12] = qHTS assay to identify small molecule inhibitors of chordoma cells - UCH-1 (AID 1259355); further: on the % scale 0 is the no-effect control and ±100 the full control effect; nearly all actives have a fitted effect of over 55% in size
# How it was run: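 Screening used approved and investigational drugs in 15-point titration against 800 seeded cells per well. A fixed combination of auranofin with camptothecin, doxorubicin, rubitecan and topotecan followed compound addition, and growth was scored by CellTiter-Glo after 48hr.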
# [13] = qHTS assay to identify small molecule inhibitors of chordoma cells - UCH-2 (AID 1259356); further: on the % scale 0 is the no-effect control and ±100 the full control effect
# [14] = qHTS profiling of the MIPE4 collection as inhibitors of Plasmodium falciparum (DD2) proliferation (Rep 2) (AID 743346; call rule not given here); settings: P. falciparum Dd2 in erythrocytes, SYBR Green DNA, 72 h; at 28.5 µM unless noted
# How it was run: as §1
# [15] = Identifying Small Molecule Inhibitors of Pancreatic Cancer Stem Cells (SN12C, Adherent) (AID 1259358);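 further: cell survival measured after 48 h of compound exposure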
# How it was run: (§3)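 Endpoint: ATP-based luminescence, 48 h drug exposure. Bortezomib at 9.2 uM final as full-kill control; DMSO vehicle as negative control; activity normalized between vehicle and cell-free wells.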
# [16] = Identifying Small Molecule Inhibitors of Pancreatic Cancer Stem Cells (SN12C, Spheroid) (AID 1259360);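 further: 100% = DMSO-treated cells and 0% = wells without cells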
# How it was run: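 Viability is scored by CellTiter-Glo luminescence 48 h after dosing, expressed as percent activity against vehicle and no-cell references. Spheroid formats rely on cells cultured 14 days in stem cell media beforehand.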
# [17] = Identifying Small Molecule Inhibitors of Pancreatic Cancer Stem Cells (A278, Adherent) (AID 1259361);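 further: viability read after 48 h compound exposure; nearly all actives have a fitted effect of over 35% in size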;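 on viability (% of control): 100% = DMSO-treated cells and 0% = cell-free media-only wells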
# How it was run: as §3
SMILES,"parasite growth, % of DMSO control [1]","parasite growth remaining, % of DMSO control (lower = more inhibition) [2]","growth, % of control [3]","cell viability, % of control (lower = more cytotoxic) [4]",viability (% of control) [5],Potency [6],Potency [7],Potency [8],Potency [9],Potency [10],Potency [11],Potency [12],outcome [13],"parasite growth, % of control (lower = inhibition) [14]",Potency [15],outcome [16],IC50 (viability decrease) [17]
CN1CCN(CCCN2c3ccccc3Sc3ccc(Cl)cc32)CC1,6.12%,13%,7.64%,107%,22.7%,inactive,inactive,26.4 µM (active),–,–,–,–,–,–,–,–,–
COc1nc(C)nc(Cl)c1NC1=NCCN1,89.8%,89.9%,98.4%,136%,97.7%,inactive,–,inactive,inactive,inactive,inactive,inactive,inactive,–,–,–,–
CN(Cc1cnc2nc(N)nc(N)c2n1)c1ccc(C(=O)N[C@@H](CCC(=O)O)C(=O)O)cc1,8.82%,7.1%,19.5%,70%,9.1%,–,inactive,0.0372 µM (active),0.0332 µM (active),0.0148 µM (active),0.0264 µM (active),–,inactive,8.39%,–,–,–
COc1ccc(CCN(C)CCCC(C#N)(c2ccc(OC)c(OC)c2)C(C)C)cc1OC (stereo not drawn),–,–,–,96.5% [at 92.2 µM],105% [at 92.2 µM],inactive,–,–,inactive,–,inactive,–,–,–,inactive,inactive,inactive
Cc1cn([C@H]2C[C@H](N=[N+]=[N-])[C@@H](CO)O2)c(=O)[nH]c1=O,412%,109%,588%,59.6%,78.5%,inactive,–,inactive,inactive,inactive,inactive,inactive,inactive,117%,–,–,–
CCc1cccc2c3c([nH]c12)C(CC)(CC(=O)O)OCC3 (stereo not drawn),71%,86%,94.1%,138%,128%,–,inactive,inactive,inactive,–,inactive,inactive,inactive,85%,–,–,–
O=C(c1ccc(F)cc1)C1CCN(CCn2c(=O)[nH]c3ccccc3c2=O)CC1,109%,19.2%,61.3%,216%,112%,inactive,inactive,inactive,–,–,–,inactive,inactive,–,–,–,–
COc1cc2nc(N3CCN(C(=O)c4ccco4)CC3)nc(N)c2cc1OC,4.68%,20.6%,2.87%,8.89%,5.38%,inactive,inactive,–,–,–,18.7 µM (active),–,–,–,–,–,–
COc1ccccc1OCC(O)CN1CCN(CC(=O)Nc2c(C)cccc2C)CC1 (stereo not drawn),126%,97.5%,101%,126%,18.6%,–,inactive,inactive,inactive,inactive,inactive,inactive,inactive,193%,–,–,–
COc1ccc2[nH]cc(CCNC(C)=O)c2c1,89.5% and 101%,107% and 104%,79.2% and 70.9%,132%,65.3%,inactive,–,3.32 µM (active),–,1.05 µM (active),2.96 µM (active),–,inactive,89.3% and 83%,–,–,–
NS(=O)(=O)c1cc2c(cc1Cl)NCNS2(=O)=O,53.2%,53.5%,40.8%,159%,125%,–,inactive,inactive,inactive,inactive,inactive,–,inactive,39.6%,–,–,–
CC(C(=O)O)c1cccc(C(=O)c2ccccc2)c1 (stereo not drawn),–,–,–,152%,103%,inactive,–,14.8 µM (active),7.43 µM (active),–,–,inactive,inactive,–,–,–,–
Cc1ccccc1N1C(=O)c2cc(S(N)(=O)=O)c(Cl)cc2NC1C (stereo not drawn),92.5%,51%,72.5%,73.5%,108%,inactive,–,inactive,–,inactive,inactive,–,inactive,83.2%,–,–,–
O=c1c(-c2ccc(O)cc2)coc2cc(O)cc(O)c12,72.2%,88.4%,31.8%,55.3%,13.8%,inactive,–,inactive,18.7 µM (active),–,inactive,inactive,–,–,–,–,–
CC1(CN2CCC(n3c(=O)[nH]c4ccccc43)CC2)OCc2ccccc2-n2cccc21 (stereo not drawn),10.9%,9.37%,7.33%,137%,102%,–,inactive,14.8 µM (active),16.6 µM (active),16.6 µM (active),14.8 µM (active),inactive,inactive,11%,inactive,–,–
CN1CCN(C2=Nc3cc(Cl)ccc3Nc3ccccc32)CC1,–,–,–,121%,83.1%,inactive,inactive,–,–,–,–,–,inactive,–,–,–,–
O=c1c(O)c(-c2ccc(O)c(O)c2)oc2cc(O)cc(O)c12,12.8%,–,11.6%,108%,34.4%,inactive,–,20.9 µM (active),–,18.7 µM (active),13.2 µM (active),inactive,inactive,9.46%,–,–,29.6 µM (active)
Fc1ccc([C@@H]2CCNC[C@H]2COc2ccc3c(c2)OCO3)cc1,35.7%,39.5%,58.5%,66.2%,79%,inactive,–,–,–,18.7 µM (active),–,–,–,–,–,–,–
CN(C)C(=O)C(CCN1CCC(O)(c2ccc(Cl)cc2)CC1)(c1ccccc1)c1ccccc1,–,–,–,71%,12.1%,inactive,–,18.7 µM (active),–,20.9 µM (active),16.6 µM (active),–,inactive,–,–,–,–
Clc1ccc(C(c2ccccc2Cl)C(Cl)Cl)cc1 (stereo not drawn),24.3%,51.1%,50.8%,22.5%,18.1%,inactive,–,–,–,–,–,inactive,inactive,–,–,–,–
COc1cc2c(c(OC)c1OC)-c1ccc(OC)c(=O)cc1[C@@H](NC(C)=O)CC2,–,–,–,10.1%,11.2%,inactive,–,inactive,inactive,inactive,inactive,–,inactive,–,–,–,–
